Source: PubChem
KAT2A inh – blocks human GCN5L2 histone acetyltransferase. Q92830. 390,000 tested, 0.21% active. Potency, µM (top dose mostly 58.9 µM), for inactives: at the highest dose activity change, negative = inhibition, hits mostly inhibitors. GCN5L2 HAT assay, ThioGlo1 CoA-SH fluorescence. AID 504327; further: potency means the concentration at half of the fitted maximal effect; on the % scale 0 is the no-effect control and ±100 the full control effect
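Enzyme at 20nM final was mixed with library compounds for 15 min at room temperature. Peptide H3(1-25) at 75uM, acetyl-CoA at 70uM and ThioGlo1 at 50uM were then added. Plates were read immediately and after 20 min (Ex340nm/Em540nm).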
PI4K2A block – inhibitors of human PI4K2A; Q9BTU6; purified PI4K2A, ADP-Glo luminescence, 1 h; stronger effect = lower value; activity change, negative = inhibition, % at 76.9 µM; 420,000 tested, 0.13% active; AID 1346378; in the data active means activity change below about -50%; inconclusive means mostly about -30% to -49%;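 further: -100% = wells without enzyme as full effect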
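PI4K2A activity was measured by ADP-Glo luminescence: enzyme (4 ug/mL stock) and phosphatidylinositol (1.2 mM stock) in Tris pH 7.5/MgCl2/EGTA/Triton X-100 buffer were reacted with ATP (300 microM stock) for one hour at ambient temperature.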
VDR inhibitor – inhibitors of human vitamin D receptor | 400,000 tested, 0.93% active | VDR-SRC2-3 peptide fluorescence polarization, 2 h | Potency, µM, without a hit: max response, negative = inhibition, usual class: inhibitors | P11473; further: potency means the concentration at half of the fitted maximal effect; on the % scale 0 is the no-effect control and ±100 the full control effect
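VDR–SRC2-3 interaction, FP format. Cmpds 23 nl via pintool, brief spin, 2 h ambient incubation.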
GLS inhibitor – inhibitors of human glutaminase (GLS); Potency, µM (highest dose often 45.5 µM), without a hit: top-dose activity change, negative = inhibition, usual class: inhibitors; O94925; 410,000 tested, 0.21% active; GLS enzymatic activity, qHTS titration; further: potency means the concentration at half of the fitted maximal effect; on the % scale 0 is the no-effect control and ±100 the full control effect
Target sequence (O94925 whole entry, looked up): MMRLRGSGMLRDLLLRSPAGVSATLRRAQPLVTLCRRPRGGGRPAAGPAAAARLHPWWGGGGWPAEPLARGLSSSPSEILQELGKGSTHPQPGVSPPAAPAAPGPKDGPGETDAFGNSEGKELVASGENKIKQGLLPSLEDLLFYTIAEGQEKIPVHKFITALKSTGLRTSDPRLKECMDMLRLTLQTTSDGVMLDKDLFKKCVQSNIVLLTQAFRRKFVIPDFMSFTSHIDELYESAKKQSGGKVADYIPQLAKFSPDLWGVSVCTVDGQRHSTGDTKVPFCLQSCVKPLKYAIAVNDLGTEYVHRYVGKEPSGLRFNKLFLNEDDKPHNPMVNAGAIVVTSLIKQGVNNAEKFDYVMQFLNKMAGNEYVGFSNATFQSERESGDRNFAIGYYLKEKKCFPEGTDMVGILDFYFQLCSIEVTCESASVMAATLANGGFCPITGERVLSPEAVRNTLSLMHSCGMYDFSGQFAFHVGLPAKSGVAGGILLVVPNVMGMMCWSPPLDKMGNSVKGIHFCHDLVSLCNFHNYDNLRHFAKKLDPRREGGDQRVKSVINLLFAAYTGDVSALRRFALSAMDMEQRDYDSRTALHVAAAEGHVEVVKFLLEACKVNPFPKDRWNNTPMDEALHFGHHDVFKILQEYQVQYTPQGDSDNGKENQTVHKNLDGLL
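hKGA in 45 mM KH2PO4 pH 8.2, 0.02% Tween-20 with pin-transferred compounds; 1 mM L-glutamine (stock) plus glutamate oxidase/HRP/Amplex Red coupling added. Fluorescence read initially and after 30 min at RT.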
PLK1 PBD block – PLK1 (human) polo-box domain binding inhibition; Potency, µM, for inactives: max response, negative = inhibition, usual class: inhibitors; AID 720504; Plk1 PBD binding of FITC phosphopeptide, fluorescence polarization; P53350; 360,000 tested, 2.8% active; further: potency means the concentration at half of the fitted maximal effect; series mostly up to about 57 µM; on the % scale 0 is the no-effect control and ±100 the full control effect; nearly all actives have a fitted effect of over 65% in size
USP1 UbRho – USP1-UAF1 deubiquitinase inhibition validated; AID 540327; 50 tested, 50% active; shares compounds with VDR inhibitor; Potency, µM (series often up to 114 µM), for inactives: at the top dose activity change, negative = inhibition, hits mostly inhibitors; Ub-Rhodamine cleavage, fluorescence kinetic read
VDR confirm – confirmation of human vitamin D receptor inhibitors | shares compounds with VDR inhibitor | VDR-coactivator inhibition assay, qHTS confirmation | Potency, µM, actives largely listed as inhibitors | 840 tested, 89% active | AID 602199; further: potency means the concentration at half of the fitted maximal effect
VDR FP fluor – blocks human VDR-coactivator binding in fluorescein assay; VDR-coactivator binding, fluorescein fluorescence polarization; Potency, µM (series often up to 57.1 µM), without a hit: at the highest dose activity change, negative = inhibition, most hits filed as inhibitors; AID 602200; 840 tested, 48% active; shares compounds with VDR inhibitor; further: potency means the concentration at half of the fitted maximal effect
VDR bla – VDR (human) inhibition, cell-based beta-lactamase validation; shares compounds with VDR inhibitor; VDR beta-lactamase reporter cells, FRET ratio; cells co-treated with VDR agonist LG190178; Potency, µM (series often up to 46.1 µM), inactives show at the highest dose activity change, negative = inhibition, usual class: inhibitors; 840 tested, 23% active; AID 602202; further: potency means the concentration at half of the fitted maximal effect; on the % scale 0 is the no-effect control and ±100 the full control effect
VDR viability – counter-screen for vitamin D receptor inhibitors: cytotoxicity. shares compounds with VDR inhibitor. cytotoxicity counter-screen, cell viability, qHTS. Potency, µM (doses to about 48.3 µM), without a hit: at the highest dose activity change, negative = cytotoxicity, most hits filed as cytotoxic. 840 tested, 18% active. AID 602204;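 further: potency means the concentration at half of the fitted maximal effect; plate controls were DMSO for no effect and high-concentration cycloheximide for full effect; nearly all actives have a fitted effect of over 75% in size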
Active calls of the source: *; ? = inconclusive; . = not tested or not shown; [ ] = remark or other dose. In the library only some 3.1% were active in any assay of this set; here they are far more common. Unless noted, the call rests on the fitted dose curve; in most records, active means well fitted curve in the direction sought with a large enough effect; inconclusive means small, poorly fitted or top-dose-only effect, or another doubt; inactive means no such curve, though single readings can be large; an effect the other way counts as inactive or inconclusive.

SMILES	KAT2A inh	PI4K2A block	VDR inhibitor	GLS inhibitor	PLK1 PBD block	VDR confirm	VDR FP fluor	VDR bla	VDR viability	others
Cc1ccc(S(=O)(=O)N2CCC(C(=O)NNS(=O)(=O)c3ccc(Cl)cc3)CC2)cc1	-4%	-3	11%	14%	2%	.	.	.	.
Cn1c(=O)n(Cc2ccccc2F)c2ccccc21	-4%	-2	24%	-14%	-7%	.	.	.	.
O=C1ON=C(c2ccccc2)/C1=C/c1ccccc1	-11%	0	45µM*	21%	5.3µM*	19*	6.3µM*	27%	-15%
CCOC(=O)C(C#N)=C1CCN(Cc2ccccc2)CC1	-6%	-1	-15%	18%	-16%	.	.	.	.
CCCCN1C(=O)N2Cc3ccc(C)cc3C2CS1(=O)=O (centres undefined)	.	-2	.	.	.	.	.	.	.
CC1C(=O)NN=C1c1ccc([N+](=O)[O-])cc1 (centres undefined)	.	-4	-20%	18%	-23%	.	.	.	.
Nc1ccc(N2CCCC2)c(S(=O)(=O)Nc2cccc(C(F)(F)F)c2)c1	-10%	1	40µM*	?	4.7µM*	11*	?	-4%	17%
C=CCNC(=O)Nc1ccc2c(c1)[C@]1(CC(=O)N(CC(C)C)C1c1ccccc1)C(=O)N2C (some centres undefined)	.	-2	.	.	.	.	.	.	.
CCOC(=O)CSC1=NC(=O)/C(=C\c2ccc(OC(C)=O)cc2)S1	-8%	-3	20µM*	-6%	2.1µM*	13*	?	?	?
S=C(NCCc1ccccc1)Nc1ccccn1	-1%	4	-5%	12%	-13%	.	.	.	.
N#CC(C#N)=NNc1ccc(S(=O)(=O)N2CCCCC2)cc1	-14%	-6	8.9µM*	-4%	-24%	6.7*	3.2µM*	-8%	?
C[C@@H]1COc2cc(Br)ccc2S(=O)(=O)N1Cc1cn(CCC2OCCO2)nn1	.	6	.	.	.	.	.	.	.
O=C(/C=C/c1cccnc1)c1ccc([N+](=O)[O-])cc1	-4%	-8	?	11%	-20%	7.9*	8.9µM*	?	?
COc1ccc(-c2cc3nc4n(c(=O)c3s2)CCC4)cc1	-11%	-12	-8%	-4%	-6%	.	.	.	.
COc1ccc(CCn2c3c(c(=O)[nH]c2=S)CN(CC(C)C)CN3)cc1OC	.	.	0%	.	.	.	.	.	.
CCCCCN(CCCOC)C(=O)C(CCC(=O)O)NC(=O)c1ccc(Cl)c(Cl)c1 (centres undefined)	.	-1	.	.	.	.	.	.	.
COc1cc(/C=C/c2cc[n+](C)cc2)ccc1OCC(=O)Nc1ccccc1	-6%	-1	-15%	-1%	2%	.	.	.	.
CC(C)(Sc1ccc(CCN(CCCCC2CCCCC2)C(=O)NC2CCCCC2)cc1)C(=O)O	13µM*	1	40µM*	7%	21µM*	.	.	.	.	USP1 UbRho=33µM*
O=C(/C=C\c1ccccc1OC(=O)c1ccccc1F)c1cc2ccccc2o1	5%	19	14µM*	4%	-16%	?	3.5µM*	?	?
O=C1c2ccccc2C(=O)c2c(Nc3ccc(CCO)cc3)ccc(O)c21	-3%	-19	?	12%	-10%	.	.	.	.
COCc1nc2sc3c(c2c(=O)[nH]1)CCCC3	0%	-5	-6%	-9%	3%	.	.	.	.
CCN(c1ccccc1)S(=O)(=O)c1ccc(NC(=O)c2nc(S(C)(=O)=O)ncc2Cl)cc1	-8%	-9	40µM*	3%	17µM*	13*	?	?	16µM*
O=C(CSc1nc2ccc(S(=O)(=O)N3CCOCC3)cc2[nH]1)N1CCOCC1	-17%	-9	22µM*	-12%	2.2µM*	3.8*	?	9%	14%
Cc1ccc(Cl)cc1N1CCN(C(=O)Cn2nc(C)n3c(cc4sccc43)c2=O)CC1	-11%	2	-16%	0%	.	.	.	.	.
O=C1CCN(CCc2ccccc2)CCN1CCSc1ccccc1	-21%	2	-13%	-1%	3%	.	.	.	.
SMILES	KAT2A inh	PI4K2A block	VDR inhibitor	GLS inhibitor	PLK1 PBD block	VDR confirm	VDR FP fluor	VDR bla	VDR viability	others
O=C(/C=C/c1ccnc2ccccc12)c1cccs1	-14%	?	?	-20%	?	11*	18µM*	?	?
C/C(=N/NC(N)=S)c1cc2ccc(O)cc2oc1=O	?	0	-13%	12%	30%	.	.	.	.
Cc1cc(C)nc(N2CCC(C(=O)N(C)CCc3ccccc3)CC2)n1	.	-1	.	.	.	.	.	.	.
CC1(C)CCC[C@@](C)([C@H]2CC[C@]3(C)[C@@H]2[C@H](O)CC2[C@@]4(C)CC[C@H](O)C(C)(C)[C@@H]4[C@@H](O)C[C@]23C)O1 (some centres undefined)	0%	.	-6%	.	.	.	.	.	.
CN1CCC(N[C@@H](Cc2c[nH]c3ccccc23)C(=O)NCC(c2ccccc2)c2ccccc2)(C(=O)NC2CCCCC2)CC1	.	1	.	.	.	.	.	.	.
CCCC(=O)NC(c1ccc(Cl)cc1)c1ccc2cccnc2c1O (centres undefined)	2%	6	14%	-15%	4%	.	.	.	.
CCOc1cc(/C=C2/C(=O)ON=C2C)cc(Br)c1O	-7%	-1	56µM*	23%	5%	9.5*	233%	33%	11%
O=C(/C=C/c1ccccc1F)c1cccc([N+](=O)[O-])c1	3%	6	13µM*	-9%	?	2.5*	1.6µM*	26µM*	0%
CC(Oc1ccccc1)C(=O)Nc1ccc(S(=O)(=O)N2CCN(C)CC2)cc1 (centres undefined)	1%	-5	-25%	-1%	-6%	.	.	.	.
CC(N=Cc1cccc(O)c1O)c1ccccc1 (centres undefined)	-16%	-19	50µM*	8%	?	20*	10µM*	12µM*	-17%
